Laboratory results: PubChem BioAssay AID1159580 (chemical genetic matrix, 2015)
In all, about 5,500 compounds went through this assay and about 2,000 (36%) were called active. About 18% were inconclusive and are not listed. No stated cut-off is given here; in the data, active means normalized growth mostly below about 0.91 (no sharp cut-off); inconclusive means no clear call, values can overlap the other calls; inactive means mostly above about 0.92. This is one part of the list.

Assay: chemical genetic growth profiling, strain panel (AID 1159580);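 further: tested at 20 µM; growth read once vehicle control cultures reached saturation at 30 °C; 1 = growth at the plate median or of vehicle wells; lower values mean less growth of the strain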
Details: growth OD
[1] = S. cerevisiae deletion strains, locus YGR078C, strain PAC10, active compounds read low
[2] = S. cerevisiae deletion strains, locus YNL153C, strain GIM3, active compounds read low
[3] = S. cerevisiae deletion strains, locus YPL055C, strain LGE1, active compounds read low
[4] = S. cerevisiae deletion strains, locus YAR019C, strain CDC15, active compounds read low
[5] = S. cerevisiae deletion strains, locus YBL105C, strain PKC1, active compounds read low
[6] = S. cerevisiae deletion strains, locus YBR135W, strain CKS1, active compounds read low
[7] = S. cerevisiae deletion strains, locus YBR136W, strain MEC1, active compounds read low
[8] = S. cerevisiae deletion strains, locus YBR160W, strain CDC28, active compounds read low
[9] = S. cerevisiae deletion strains, locus YDL017W, strain CDC7, active compounds read low
[10] = S. cerevisiae deletion strains, locus YDL028C, strain MPS1, active compounds read low
[11] = S. cerevisiae deletion strains, locus YDL101C, strain DUN1, active compounds read low
[12] = S. cerevisiae deletion strains, locus YDL108W, strain KIN28, active compounds read low
[13] = S. cerevisiae deletion strains, locus YDL132W, strain cdc53, active compounds read low
[14] = S. cerevisiae deletion strains, locus YDL214C, strain PRR2, active compounds read low
[15] = S. cerevisiae deletion strains, locus YDR052C, strain DBF4, active compounds read low
[16] = S. cerevisiae deletion strains, locus YDR054C, strain cdc34, active compounds read low
[17] = S. cerevisiae deletion strains, locus YDR226W, strain ADK1, active compounds read low
[18] = S. cerevisiae deletion strains, locus YDR477W, strain SNF1, active compounds read low
[19] = S. cerevisiae deletion strains, locus YER123W, strain YCK3, active compounds read low
[20] = S. cerevisiae deletion strains, locus YER133W, strain GLC7, active compounds read low
[21] = S. cerevisiae deletion strains, locus YFL009W, strain cdc4, active compounds read low
[22] = S. cerevisiae deletion strains, locus YFL029C, strain CAK1, active compounds read low
[23] = S. cerevisiae deletion strains, locus YFR003C, strain YPI1, active compounds read low
[24] = S. cerevisiae deletion strains, locus YFR019W, strain FAB1, active compounds read low
[25] = S. cerevisiae deletion strains, locus YFR028C, strain CDC14, active compounds read low
[26] = S. cerevisiae deletion strains, locus YGR040W, strain KSS1, active compounds read low
[27] = S. cerevisiae deletion strains, locus YGR052W, strain FMP48, active compounds read low
[28] = S. cerevisiae deletion strains, locus YGR092W, strain DBF2, active compounds read low
[29] = S. cerevisiae deletion strains, locus YHR030C, strain SLT2, active compounds read low
[30] = S. cerevisiae deletion strains, locus YHR079C, strain IRE1, active compounds read low
[31] = S. cerevisiae deletion strains, locus YHR082C, strain KSP1, active compounds read low
[32] = S. cerevisiae deletion strains, locus YHR205W, strain SCH9, active compounds read low
[33] = S. cerevisiae deletion strains, locus YIL147C, strain SLN1, active compounds read low
[34] = S. cerevisiae deletion strains, locus YJL095W, strain BCK1, active compounds read low
[35] = S. cerevisiae deletion strains, locus YJL128C, strain PBS2, active compounds read low
[36] = S. cerevisiae deletion strains, locus YJL157C, strain FAR1, active compounds read low
[37] = S. cerevisiae deletion strains, locus YJR016C, strain ILV3, active compounds read low
[38] = S. cerevisiae deletion strains, locus YJR066W, strain TOR1 (second series), active compounds read low
[39] = S. cerevisiae deletion strains, locus YJR066W, strain TOR1, active compounds read low
[40] = S. cerevisiae deletion strains, locus YKL048C, strain ELM1, active compounds read low
[41] = S. cerevisiae deletion strains, locus YKL067W, strain YNK1, active compounds read low
[42] = S. cerevisiae deletion strains, locus YKL101W, strain HSL1, active compounds read low
[43] = S. cerevisiae deletion strains, locus YKL193C, strain SDS22, active compounds read low
[44] = S. cerevisiae deletion strains, locus YKL203C, strain TOR2, active compounds read low
[45] = S. cerevisiae deletion strains, locus YLR113W, strain HOG1, active compounds read low
[46] = S. cerevisiae deletion strains, locus YLR133W, strain CKI1, active compounds read low
[47] = S. cerevisiae deletion strains, locus YLR403W, strain SFP1, active compounds read low
[48] = S. cerevisiae deletion strains, locus YML070W, strain DAK1, active compounds read low
[49] = S. cerevisiae deletion strains, locus YMR001C, strain CDC5, active compounds read low
[50] = S. cerevisiae deletion strains, locus YMR205C, strain PFK2 (second series), active compounds read low
[51] = S. cerevisiae deletion strains, locus YMR277W, strain FCP1, active compounds read low
[52] = S. cerevisiae deletion strains, locus YNL006W, strain LST8, active compounds read low
[53] = S. cerevisiae deletion strains, locus YNL020C, strain ARK1, active compounds read low
[54] = S. cerevisiae deletion strains, locus YNL161W, strain CBK1, active compounds read low
[55] = S. cerevisiae deletion strains, locus YNL183C, strain NPR1, active compounds read low
[56] = S. cerevisiae deletion strains, locus YNL207W, strain RIO2, active compounds read low
[57] = S. cerevisiae deletion strains, locus YNL222W, strain SSU72, active compounds read low
[58] = S. cerevisiae deletion strains, locus YNL307C, strain MCK1 (second series), active compounds read low
[59] = S. cerevisiae deletion strains, locus YOL078W, strain AVO1, active compounds read low
[60] = S. cerevisiae deletion strains, locus YOL136C, strain PFK27, active compounds read low
[61] = S. cerevisiae deletion strains, locus YOR061W, strain CKA2, active compounds read low
[62] = S. cerevisiae deletion strains, locus YOR119C, strain RIO1, active compounds read low
[63] = S. cerevisiae deletion strains, locus YOR231W, strain MKK1, active compounds read low
[64] = S. cerevisiae deletion strains, locus YOR329C, strain SCD5, active compounds read low
[65] = S. cerevisiae deletion strains, locus YPL031C, strain PHO85, active compounds read low
[66] = S. cerevisiae deletion strains, locus YPL153C, strain RAD53, active compounds read low
[67] = S. cerevisiae deletion strains, locus YPL204W, strain HRR25, active compounds read low
[68] = S. cerevisiae deletion strains, locus YPL209C, strain IPL1, active compounds read low
[69] = S. cerevisiae deletion strains, locus YPL256C, strain CLN2, active compounds read low
[70] = S. cerevisiae deletion strains, locus YPR025C, strain CCL1, active compounds read low
[71] = S. cerevisiae deletion strains, locus YPR106W, strain ISR1, active compounds read low
[72] = S. cerevisiae deletion strains, locus YPR111W, strain DBF20, active compounds read low
[73] = S. cerevisiae deletion strains, strain NNK1, active compounds read low
[74] = S. cerevisiae deletion strains, strain TSCII, active compounds read low

Measured: normalized growth

CC12NC(Cc3ccccc31)c1ccccc12 (stereo not drawn)
inactive: S. cerevisiae deletion strains, locus YAL040C, strain CLN3, active compounds read low 0.983 | S. cerevisiae deletion strains, locus YCL061C, strain MRC1 (second series), active compounds read low 0.984 | S. cerevisiae deletion strains, locus YDR363W, strain ESC2, active compounds read low 1.04 | S. cerevisiae deletion strains, locus YER002W, strain NOP16, active compounds read low 1.01 | [1] 0.992 | S. cerevisiae deletion strains, locus YNL128W, strain TEP1, active compounds read low 1.06 | [2] 0.997 | S. cerevisiae deletion strains, locus YNL175C, strain NOP13, active compounds read low 1 | S. cerevisiae deletion strains, locus YNL197C, strain WHI3, active compounds read low 1.01 | S. cerevisiae deletion strains, locus YNL224C, strain SQS1, active compounds read low 0.988 | S. cerevisiae deletion strains, locus YOR083W, strain WHI5 (second series), active compounds read low 1 | [3] 1.01

CC1(C)CC(=O)C=C(Sc2nc3ccccc3o2)C1
active: [45] 0.832
inactive: [4] 0.966 | [5] 0.968 | [6] 0.955 | [7] 0.965 | [8] 0.962 | [9] 0.974 | [10] 0.965 | [11] 0.958 | [12] 0.961 | [13] 0.947 | [14] 0.933 | [15] 0.984 | [16] 0.949 | [17] 0.967 | [18] 0.949 | [19] 0.926 | [20] 0.979 | [21] 0.953 | [22] 0.965 | [23] 0.971 | [24] 0.941 | [25] 0.957 | [26] 0.945 | [27] 0.916 | [28] 0.739 | [29] 0.983 | [30] 0.955 | [31] 0.992 | [32] 0.861 | [33] 0.962 | [34] 0.837 | [35] 0.924 | [36] 0.951 | [37] 0.952 | [38] 0.875 | [39] 0.946 | [40] 0.961 | [41] 0.946 | [42] 0.925 | [43] 0.953 | [44] 0.99 | [46] 0.938 | [47] 0.901 | [48] 0.927 | [49] 0.961 | [50] 0.948 | [51] 0.956 | [52] 0.974 | [53] 0.944 | [54] 0.967 | [55] 0.951 | [56] 0.948 | [57] 0.964 | [58] 0.873 | [59] 0.947 | [60] 0.907 | [61] 0.955 | [62] 1.01 | [63] 0.902 | [64] 0.97 | [65] 0.946 | [66] 0.949 | [67] 0.935 | [68] 0.965 | [69] 0.967 | [70] 0.968 | [71] 0.964 | [72] 0.939 | [73] 0.961 | [74] 0.956

Oc1c(Cl)cc(Cl)cc1C=Nc1nc(-c2ccc3ccccc3c2)cs1
inactive: [4] 0.958 | [5] 0.966 | [6] 0.947 | [7] 0.957 | [8] 0.96 | [9] 0.958 | [10] 0.958 | [11] 0.962 | [12] 0.959 | [13] 0.971 | [14] 0.793 | [15] 0.969 | [16] 0.957 | [17] 0.966 | [18] 0.802 | [20] 0.791 | [21] 0.956 | [22] 0.963 | [23] 0.961 | [24] 0.78 | [25] 0.966 | [26] 0.833 | [27] 0.827 | [30] 0.557 | [31] 0.814 | [32] 0.737 | [33] 0.952 | [34] 0.51 | [35] 0.971 | [37] 0.962 | [38] 0.86 | [39] 0.626 | [40] 0.871 | [41] 0.787 | [42] 0.854 | [43] 0.953 | [44] 0.824 | [49] 0.957 | [51] 0.958 | [52] 0.96 | [54] 0.965 | [55] 0.72 | [56] 0.959 | [57] 0.961 | [58] 0.757 | [59] 0.957 | [62] 0.855 | [63] 0.623 | [64] 0.963 | [65] 0.809 | [66] 0.768 | [67] 0.766 | [68] 0.954 | [70] 0.962 | [71] 0.973 | [72] 0.949 | [73] 0.964 | [74] 0.953
active: [19] 0.59 | [28] 0.342 | [29] 0.486 | [36] 0.685 | [45] 0.62 | [46] 0.701 | [47] 0.639 | [48] 0.651 | [50] 0.741 | [53] 0.684 | [60] 0.537 | [61] 0.58 | [69] 0.558

Cc1onc(-c2c(Cl)cccc2Cl)c1-c1nc(-c2ccc3c(c2)OCCO3)cs1
inactive: S. cerevisiae deletion strains, locus YAL013W, strain DEP1, active compounds read low 1.01 | S. cerevisiae deletion strains, locus YBR229C, strain ROT2, active compounds read low 1.01 | S. cerevisiae deletion strains, locus YCL061C, strain MRC1, active compounds read low 1 | [11] 1.01 | S. cerevisiae deletion strains, locus YDR150W, strain NUM1, active compounds read low 1.03 | S. cerevisiae deletion strains, locus YEL061C, strain CIN8, active compounds read low 1.02 | [1] 0.991 | [29] 0.998 | S. cerevisiae deletion strains, locus YHR087W, strain rtc3, active compounds read low 1.01 | S. cerevisiae deletion strains, locus YJL187C, strain SWE1, active compounds read low 1 | S. cerevisiae deletion strains, locus YJR043C, strain POL32, active compounds read low 1.01 | S. cerevisiae deletion strains, locus YJR075W, strain HOC1, active compounds read low 0.99 | S. cerevisiae deletion strains, locus YLR039C, strain RIC1, active compounds read low 0.959 | S. cerevisiae deletion strains, locus YLR058C, strain SHM2 (second series), active compounds read low 1.01 | S. cerevisiae deletion strains, locus YLR085C, strain ARP6, active compounds read low 0.973 | S. cerevisiae deletion strains, locus YLR262C, strain YPT6, active compounds read low 1 | S. cerevisiae deletion strains, locus YML094W, strain GIM5, active compounds read low 0.991 | S. cerevisiae deletion strains, locus YMR219W, strain ESC1, active compounds read low 1 | S. cerevisiae deletion strains, locus YMR263W, strain SAP30, active compounds read low 0.993 | S. cerevisiae deletion strains, locus YMR307W, strain GAS1, active compounds read low 0.946 | [2] 0.997 | S. cerevisiae deletion strains, locus YNL298W, strain CLA4 (second series), active compounds read low 0.987 | S. cerevisiae deletion strains, locus YNL322C, strain KRE1, active compounds read low 1.02 | S. cerevisiae deletion strains, locus YNR030W, strain Alg12, active compounds read low 1.02 | S. cerevisiae deletion strains, locus YOL006C, strain TOP1, active compounds read low 0.999 | [3] 1.04 | S. cerevisiae deletion strains, locus YPL241C, strain CIN2, active compounds read low 1.02 | S. cerevisiae deletion strains, locus YPR135W, strain CTF4, active compounds read low 0.934 | S. cerevisiae strains, strain wild type, active compounds read low 1.01
